Results published in PubChem BioAssay AID1347416 (National Center for Advancing Translational Sciences (NCATS), 2020).
Screen size: about 4,100 compounds; about 1,600 (39%) were called active. About 25% were inconclusive and are not listed. Calls come from the whole dose curve; as a rule, active = well fitted inhibition curve with a large enough effect; inconclusive = small, poorly fitted or top-dose-only effect; inactive = no such curve, though single readings can be large or run the other way. Some of the results follow.

Test: qHTS Validation assay for Inhibitors of Plasmodium falciparum Dd2 growth in vitro; note: nearly all actives have a fitted effect of over 70% in size
Details: P. falciparum Dd2 in RBCs, SYBR Green growth, 72 h; series mostly up to 28.7 µM; activity change, negative = inhibition: at the top concentration
How it was run: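 P. falciparum Dd2-infected red blood cells (2.5% hematocrit, 0.3% parasitemia) grown 72 h at 37 °C under 5% O2 with compounds in a titration, 29 uM to 0.5 nM final. Growth read as SYBR Green-1 fluorescence after ~16 h lysis; artesunate 300 nM as positive control.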
% is set by controls: 0 for no effect and ±100 for the full control effect; potency is the fitted concentration of half-maximal effect.

Potency, active:
COC(=O)C1=C(C)N(c2ccc(OC)cc2)C(C)=C(C(=O)OC)C1c1ccccc1 9.44 µM
C#CCNC(=O)C[C@@H]1c2nc(NC(=O)OCC=C)sc2C[C@@H]2[C@](C)(CO)[C@H](O)CC[C@]21C 15 µM
CCOC(=O)c1c(C)n(-c2ccc(F)cc2)c2ccc(O)cc12 6.68 µM
Cc1ccc(/C=N/NC(=O)c2cc3ccccc3cc2O)o1 5.31 µM
Oc1cc(Cc2ccccc2)cnc1CN1CCCCC1 0.944 µM
COc1ccccc1C(=O)N1CCC2(CC1)OC(=O)N(CCOc1ccccc1)C2(C)c1cccnc1 (centres undefined) 9.44 µM
COc1cccc(NC(=O)c2sc3nc(C)c(C(=O)Nc4ccc(C)cc4C)c(-c4cccs4)c3c2N)c1 5.96 µM
CC(C)(C)c1cnc([C@@H]2COCCN2Cc2ccccc2O)[nH]1 13.7 µM
CC1CCN(C(=O)C[C@@H]2c3nc(NC(=O)c4cccc(F)c4)sc3C[C@@H]3[C@](C)(CO)[C@H](O)CC[C@]32C)CC1 10.6 µM
COc1ccc(-c2cc3ccc(O)c(CN4CCCC(C)C4)c3oc2=O)cc1 (centres undefined) 2.37 µM
COCCc1nn2c(=O)cc(COC(=O)C(c3ccccc3)c3ccccc3)nc2s1 2.66 µM
CN(C)CCCNc1ccc(-c2cc(Nc3cccc(Cl)c3)ncn2)cn1 9.44 µM
O=C(C[C@@H]1CCNC[C@@H]1Cc1cc(CSc2ccccc2)on1)N1CCN(c2ccccc2)CC1 8.41 µM
CC(=O)C1=C(c2ccc(Cl)c(Cl)c2)N(C(C)=O)n2cnnc2S1 3.76 µM
O=C(N/N=C(\c1ccccc1)c1cccnc1)c1cccc(F)c1 4.22 µM
N=c1ccn(Cc2ccc(Cl)cc2)cc1 8.41 µM
CCOC(=O)c1ccccc1NC1c2ccccc2C(=O)N1C1CCN(C(=O)OCC)CC1 (centres undefined) 13.3 µM
COc1ccc(NC2=C(c3ccc(C(F)(F)F)cc3)C(=O)c3ccccc32)cc1 2.11 µM
O=C1CC(c2ccccc2)N(C(=O)CNC(=O)c2ccc3[nH]ccc3c2)CCCCCN1 (centres undefined) 15 µM
Cc1ccc(CNCC(O)(c2ccccc2)c2ccc(Cl)cc2)cc1 (centres undefined) 2.99 µM
CCOC(=O)C1=C(c2ccccc2)N=c2s/c(=C\c3cc(OC)c(OC)c(OC)c3)c(=O)n2C1c1cccs1 (centres undefined) 5.96 µM
CC(=O)N1CCc2cc(Br)cc(S(=O)(=O)N3CCCCCC3)c21 5.31 µM
CC(C)c1nc2c(c(-c3ccc(O)cc3)n1)CCN(Cc1ccc(C(F)(F)F)cc1)CC2 5.31 µM
O=C1CC(c2ccccc2)N(Cc2ccncc2)CCCN(S(=O)(=O)c2cccs2)CCN1 (centres undefined) 6.68 µM
Oc1ccccc1CN1CCOC[C@H]1c1ncc(-c2ccc(C(F)(F)F)cc2)[nH]1 4.85 µM
CC(=O)Nc1ccc(CN2CCc3nc(C(C)C)nc(-c4ccc(Cl)cc4)c3CC2)cc1 2.66 µM
N=c1ccn(Cc2ccc(Cl)cc2Cl)cc1 8.41 µM
Oc1ccc(Cl)cc1CNCC1CCCCC1 4.22 µM

Activity change, negative = inhibition, inactive:
CCOc1ccc2ncc3c(-c4ccccc4)nn(CC(=O)Nc4cccc(F)c4)c3c2c1 67.4%
O=C1CCN(C2CCCC2)CCCC(c2nc(-c3cccnc3)no2)CCN1 (centres undefined) -12.4%
Cc1cn2nc(-c3nc(C4CCCN(C(=O)c5cccc(Cl)c5)C4)no3)cc2c(=O)[nH]1 (centres undefined) -16.5%
CCOc1ccc(CN2CC[C@@](C)(O)[C@H](N3CCCC3)C2)cc1 -16.2%
Cc1ccc(-c2ccc(=O)n(CC(=O)Nc3ccc(C(C)C)cc3)n2)cc1 20.7%
O=C(NCC1CC1)c1cccc(OC2CN(Cc3cc(F)c(F)c(F)c3)C2)c1 -6.52%
COC[C@@H]1CN(C(=O)c2cccc(OC(F)(F)F)c2)C[C@H]1C(N)=O 2.91%
Cc1noc(-c2cccc(OC3CN(S(=O)(=O)c4cn(C)cn4)C3)c2)n1 38.6%
COc1ccc(Nc2cc(C)nc3ncnn23)cc1Cl -25.8%
CCN(Cc1nc2ccccc2n1C)c1ccccc1 6.82%
CCCc1noc(-c2cccn3c(CNC(=O)c4ccc(Cl)cc4)nnc23)n1 0%
COc1ccc(OC)c(C2Nc3c(C)cc(C)cc3-c3cc(C)nn32)c1 (centres undefined) -26.2%
CNCC(=O)N1CCC2(CC1)CN(CCOc1ccccc1)C(=O)O2 40.8%
CN(C)c1ccc(NC(=O)Oc2ccccc2)cc1 11.4%
COc1ccc(N2C(N)=NC(N)=NC23CCCC3)cc1 -11.4%
CCOC(=O)c1c(NC(=O)/C=C/c2ccc(OCC)cc2)sc2c1CCC2 1.45%
N#Cc1ccc(CN2CCc3n[nH]c(=O)n3CC2)cc1 18%
O=C(NC1CCCN(c2cc(-c3ccccc3)[nH]n2)C1)c1cc(F)ccc1F (centres undefined) -3.71%
CCc1noc(-c2ccn3c(CNC(=O)COc4cccc(C)c4)nnc3c2)n1 27.4%
CC(=O)Nc1ccc(CN2CCn3c(nn(-c4ccc(Cl)cc4)c3=O)C2)cc1 14.2%
COc1ccc(-n2nc3n(c2=O)CCN(C(=O)c2ccc(Cl)cc2)C3)cc1 -20.5%
C[C@H]1CN=C(N(C)C)N1CCC1CCCCC1 -7.45%
Cc1ccc(Cc2nc3ccccc3nc2SCC(=O)N2CCN(c3ccccc3)CC2)cc1 20.1%
Cn1c(=S)c2[nH]c(SCCN3CCCC3)nc2n(C)c1=O -13.5%
COc1ccc(CCN2CC(C(=O)N3CCC(CO)CC3)CCC2=O)cc1 (centres undefined) 0%
CCOC(=O)Cn1c2c(c(=N)c3c1CCC3)CCCC2 -23.5%
Cc1noc(-c2cn(C3CCN(C(=O)Cc4ccc(OC(F)(F)F)cc4)CC3)nn2)n1 -9.53%
Cc1[nH]cnc1CSCCn1ccnc1-c1nccn1C 2.48%
CCN(CC)C(=O)[C@@H](C)C1CC[C@@]2(C)CC[C@H](NC(=O)COc3ccccc3)[C@@H](C)[C@@H]2[C@H]1O (some centres undefined) 1.65%
COc1cccc(CNC(=O)CSc2n[nH]c(-c3ccccc3Cl)n2)c1OC 16.8%
Cn1c(=O)c2ccnn2c2ccc(C(=O)NCCN3CCC(N4CCCCC4)CC3)cc21 9.58%
